According to PubChem BioAssay (NCI):
About 79,000 compounds went through this panel and 15% of them were active in at least one assay; those are over-represented in the sample as a whole. Calls of active or inactive are those of the source. No stated cut-off is given here; in the data, active means growth inhibition above about 70%; inactive means the rest.

Legend:
[1] = NCI Yeast Anticancer Drug Screen. Data for the rad52 strain (AID 147);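 further: 0% = growth of vehicle-treated control cultures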; details: S. cerevisiae rad52 mutant growth inhibition, active compounds read high
In short: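 Measured: yeast growth inhibition. System: strain with a defined DNA damage repair alteration. Reference: vehicle-treated control cultures.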

[2] = NCI Yeast Anticancer Drug Screen. Data for the rad50EPP+ strain (AID 151);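 further: 0% = growth of vehicle-treated control cultures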; details: S. cerevisiae rad50 mutant strain, active compounds read high
In short: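 One strain with a rad50 alteration (rad50EPP+) was compound-treated, its growth then compared to that of vehicle controls.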

[3] = NCI Yeast Anticancer Drug Screen. Data for the mgt1 strain (AID 153); details: S. cerevisiae mgt1 mutant growth inhibition, active compounds read high
In short: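 After exposure of the mgt1 yeast mutant to compound, growth was measured and reported as inhibition compared with vehicle controls.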

[4] = NCI Yeast Anticancer Drug Screen. Data for the rad50 strain (AID 155);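 further: 0% = growth of vehicle-only cultures of the same strain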; details: S. cerevisiae rad50 strain growth inhibition, active compounds read high
In short: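 Yeast carrying a defined DNA repair defect were exposed to test compounds, and growth was compared with vehicle-treated controls to give percent inhibition.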

[5] = NCI Yeast Anticancer Drug Screen. Data for the mec2-1 strain (AID 157); details: S. cerevisiae mec2-1 strain, active compounds read high
In short: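 Test agents were screened against the mec2-1 yeast strain, with defined DNA repair or cell cycle alteration. Growth was scored as inhibition against vehicle-only controls.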

[6] = NCI Yeast Anticancer Drug Screen. Data for the rad14 strain (AID 159);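 further: 0% = growth of vehicle-treated control cultures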; details: S. cerevisiae rad14 strain growth inhibition, active compounds read high
In short: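 Yeast cells carrying a defined DNA-repair defect were exposed to compounds, and growth inhibition was calculated relative to vehicle-treated control cultures.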

[7] = NCI Yeast Anticancer Drug Screen. Data for the sgs1 mgt1 strain (AID 161);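 further: 0% = growth of cultures given vehicle only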; details: S. cerevisiae sgs1 mgt1 strain, active compounds read high
In short: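 Inhibition of yeast growth, normalised to vehicle-treated controls, is reported for a strain bearing genetic alterations in DNA damage repair.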

[8] = NCI Yeast Anticancer Drug Screen. Data for the CLN2oe strain (AID 163);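 further: 0% = growth of vehicle-only control cultures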; details: S. cerevisiae CLN2oe strain, active compounds read high
In short: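 Here, growth inhibition in a cell-cycle-altered yeast strain after compound exposure was quantified against vehicle control growth.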

[9] = NCI Yeast Anticancer Drug Screen. Data for the cln2 rad14 strain (AID 165);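 further: 0% = growth equal to vehicle treated cultures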; details: S. cerevisiae cln2 rad14 strain, active compounds read high
In short: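 Growth of compound-exposed yeast (cln2 rad14 genotype) measured and expressed as inhibition relative to vehicle.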

[10] = NCI Yeast Anticancer Drug Screen. Data for the bub3 strain (AID 167); details: S. cerevisiae bub3 mutant strain, active compounds read high
In short: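 Compounds were applied to a genetically altered yeast strain carrying a cell-cycle control defect. Growth inhibition was scored against vehicle-treated controls.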

[11] = NCI Yeast Anticancer Drug Screen. Data for the wt2 strain (AID 169);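 further: 0% = growth of vehicle-treated yeast cultures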; details: S. cerevisiae wt2 strain growth inhibition, active compounds read high
In short: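 Genetically defined yeast strains from a DNA-repair/cell-cycle panel were used. Compound-exposed yeast growth was measured, and the inhibition was calculated relative to vehicle treatment.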

[12] = NCI Yeast Anticancer Drug Screen. Data for the mlh1 strain (AID 171);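 further: 0% = growth of vehicle-treated control cultures of the same strain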; details: S. cerevisiae mlh1 strain growth inhibition, active compounds read high
In short: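 Here the genetically defined yeast mutant is grown with each compound, and the extent to which its growth falls below that of vehicle-exposed cells is reported.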

[13] = NCI Yeast Anticancer Drug Screen. Data for the sgs1 strain (AID 173);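 further: 0% = growth of vehicle-only control cultures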; details: S. cerevisiae sgs1 mutant, active compounds read high
In short: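 Relative growth inhibition, referenced to vehicle, was determined in a yeast strain with a defined alteration affecting DNA damage repair or cell cycle control after compound exposure.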

[14] = NCI Yeast Anticancer Drug Screen. Data for the mlh1 rad18 strain (AID 175); details: S. cerevisiae mlh1 rad18 strain growth inhibition, active compounds read high
In short: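 In this whole-cell yeast screen, a strain with altered DNA damage repair is challenged with compound, and its growth is measured against matched vehicle-treated controls.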

[15] = NCI Yeast Anticancer Drug Screen. Data for the rad18 strain (AID 177); details: S. cerevisiae rad18 mutant growth inhibition, active compounds read high
In short: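 Screen uses a yeast strain with a defined lesion in DNA damage repair; compound effect is read as loss of growth compared to untreated vehicle cultures.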

[16] = at 5.0 µM (retest, dose inferred, filed as 0.5)
[17] = at 50.0 µM (retest, dose inferred, filed as 5.0)

Measured: growth inhibition

Nc1cccc(-c2cc[cH-]c2)c1.[Fe+2].c1cc[cH-]c1
active: [1]; at 100.0 µM 95% | [2]; at 100.0 µM 76% | [3]; at 100.0 µM 93% | [4]; at 100.0 µM 96% | [5]; at 100.0 µM 79% | [6]; at 100.0 µM 96% | [10]; at 100.0 µM 86% | [11]; at 100.0 µM 95% | [12]; at 100.0 µM 96% | [13]; at 100.0 µM 99% | [15]; at 100.0 µM 97%
inactive: [1]; at 1.2 µM -2% | [1]; at 3.7 µM 6% | [1]; at 11.0 µM 15% | [1]; at 33.0 µM 39% | [2]; at 1.2 µM -1% | [2]; at 3.7 µM 9% | [2]; at 11.0 µM 21% | [2]; at 33.0 µM 20% | [3]; at 1.2 µM -4% | [3]; at 3.7 µM -3% | [3]; at 11.0 µM -2% | [3]; at 33.0 µM 4% | [4]; at 1.2 µM -3% | [4]; at 3.7 µM 3% | [4]; [16] -14% | [4]; at 11.0 µM 16% | [4]; at 33.0 µM 35% | [4]; [17] 15% | [4]; at 50.0 µM 35.5% | [5]; at 1.2 µM -2% | [5]; at 3.7 µM -3% | [5]; [16] -18% | [5]; at 11.0 µM -3% | [5]; at 33.0 µM 3% | [5]; [17] -10% | [5]; at 50.0 µM 38.5% | [6]; at 1.2 µM 0% | [6]; at 3.7 µM 6% | [6]; at 11.0 µM 14% | [6]; at 33.0 µM 25% | [7]; [16] -9% | [7]; [17] 7% | [7]; at 50.0 µM 31.4% | [8]; at 1.2 µM -11% | [8]; at 3.7 µM -5% | [8]; at 11.0 µM -6% | [8]; at 33.0 µM -1% | [8]; at 100.0 µM 64% | [9]; [16] -8% | [9]; [17] 9% | [9]; at 50.0 µM 17.6% | [10]; at 1.2 µM 6% | [10]; at 3.7 µM 6% | [10]; [16] 5% | [10]; at 11.0 µM 7% | [10]; at 33.0 µM 27% | [10]; [17] 68% | [10]; at 50.0 µM 58.2% | [11]; at 1.2 µM 6% | [11]; at 3.7 µM 4% | [11]; at 11.0 µM 9% | [11]; at 33.0 µM 3% | [12]; at 1.2 µM -3% | [12]; at 3.7 µM 2% | [12]; at 11.0 µM 8% | [12]; at 33.0 µM 23% | [13]; at 1.2 µM -10% | [13]; at 3.7 µM -30% | [13]; at 11.0 µM 11% | [13]; at 33.0 µM 54% | [14]; [16] -21% | [14]; [17] 39% | [14]; at 50.0 µM 55.5% | [15]; at 1.2 µM -4% | [15]; at 3.7 µM 7% | [15]; at 11.0 µM 26% | [15]; at 33.0 µM 50%
